# Screens: PubChem BioAssay, several laboratories
# Most compounds without a hit are left out; they make up all but 2.7% or so of the library.
# TMEM16A inh: blocks the mouse calcium-activated chloride channel TMEM16A | AID 588511 | HEK293 TMEM16A/YFP iodide influx fluorescence, ionomycin | actives 1.2% (n = 310,000) | normalized B-score (activity score, 25-100; higher = stronger inhibition) at 10 µM | Q8BHY3;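 active = ratio plate-corrected score three or more library SD toward inhibition, starting fluorescence score within five deviations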;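 also: score derived from kinetic fluorescence span divided by baseline fluorescence per well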
# Target sequence (Q8BHY3 whole entry, looked up): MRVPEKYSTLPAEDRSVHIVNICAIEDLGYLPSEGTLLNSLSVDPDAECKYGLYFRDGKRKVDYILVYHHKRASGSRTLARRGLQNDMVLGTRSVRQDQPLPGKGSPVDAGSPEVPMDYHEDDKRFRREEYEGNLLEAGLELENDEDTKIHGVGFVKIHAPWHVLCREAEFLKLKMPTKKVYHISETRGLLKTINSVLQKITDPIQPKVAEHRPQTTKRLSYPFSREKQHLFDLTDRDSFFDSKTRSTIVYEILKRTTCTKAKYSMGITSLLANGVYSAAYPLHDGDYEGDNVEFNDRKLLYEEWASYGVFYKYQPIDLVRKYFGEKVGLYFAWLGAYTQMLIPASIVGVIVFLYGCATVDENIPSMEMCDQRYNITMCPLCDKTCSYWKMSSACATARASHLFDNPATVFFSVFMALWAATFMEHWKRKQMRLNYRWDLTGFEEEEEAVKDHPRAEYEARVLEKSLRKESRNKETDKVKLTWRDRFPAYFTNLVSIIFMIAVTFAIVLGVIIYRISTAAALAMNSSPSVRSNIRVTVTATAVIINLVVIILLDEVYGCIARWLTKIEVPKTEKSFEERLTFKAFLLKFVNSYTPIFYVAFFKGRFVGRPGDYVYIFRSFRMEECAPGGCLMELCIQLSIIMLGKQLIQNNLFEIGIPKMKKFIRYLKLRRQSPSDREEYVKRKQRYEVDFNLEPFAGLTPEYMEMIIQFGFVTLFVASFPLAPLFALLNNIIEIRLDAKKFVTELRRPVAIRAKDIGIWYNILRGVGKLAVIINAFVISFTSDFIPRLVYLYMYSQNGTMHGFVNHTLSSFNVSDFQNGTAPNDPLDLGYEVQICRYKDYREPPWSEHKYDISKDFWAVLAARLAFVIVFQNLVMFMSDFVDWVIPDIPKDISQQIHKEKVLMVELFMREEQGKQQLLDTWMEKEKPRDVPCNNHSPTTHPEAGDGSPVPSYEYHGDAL
# PREPL inhibitor: inhibitors of human prolyl oligopeptidase-like enzyme PREPL; Q4J6C6; recombinant PREPL, fluorescence polarization activity-based probe; inhibition, % at 5.96 µM; actives 0.68% (n = 320,000); in the data active = inhibition above about 43%;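 also: 0% = enzyme with DMSO and 100% = wells lacking enzyme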
# FID counter: fluorescent intercalator displacement, NS3 helicase counter-screen | DNA fluorescent intercalator displacement, fluorescence | inhibition, % at 7.9 µM | actives 0.17% (n = 290,000) | AID 1845; in the data active = inhibition above about 37%;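 also: 0% = vehicle and 100% = reference compound; higher means more ethidium bromide displaced from hairpin DNA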
# ANO1 activ: mouse TMEM16A channel activation, primary screen | B-score at 10 µM | HEK293 TMEM16A/YFP-H148Q/I152L, iodide quench fluorescence; active compounds read low | AID 623877 | actives 0.3% (n = 340,000);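 active = fluorescence-ratio B-score plate-corrected deviation score at least 3 library SD below zero, with starting fluorescence score within 5 deviations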;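 also: channel opened by trigger with iodide after compound preincubation; score built on the fluorescence ratio of max minus min over baseline; more negative score means more quench and so TMEM16A activation or potentiation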
# PP1 counter: PP1-alpha (human) inhibition in PP5 counter-screen; P62136; purified PP1alpha, OMFP fluorescence; inhibition, % at 6.7 µM; actives 0.9% (n = 320,000);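 active = inhibition above the mean inhibition of all tested compounds plus 3 SD, computed separately for each screening campaign, cut at about 15% in these data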
# PP5 inh: inhibitors of human protein phosphatase 5 (PP5); P53041; purified PP5c, OMFP substrate fluorescence; inhibition, % at 6.7 µM; actives 0.18% (n = 320,000); AID 1987;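 active = inhibition above the campaign's mean inhibition across all tested compounds plus 3 SD, cut at about 9.5% in these data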;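 also: 0% = DMSO only and 100% = 100 µM cantharidin control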
# Starred values were filed as active, the others as inactive; i = inactive; x = not tested or not shown.
SMILES,TMEM16A inh,PREPL inhibitor,FID counter,ANO1 activ,PP1 counter,PP5 inh
CSc1ccc(/C=N/n2c(COc3ccccc3)n[nH]c2=S)cc1,i,-10,-28,i,1,3
CN1C(=O)/C(=C/c2cn(CC(=O)N3CCCCC3)c3ccccc23)c2ccccc21,i,45*,-19,x,5,2
COC(=O)c1ccc(COC(=O)c2[nH]c(C)c(C(C)=O)c2C)o1,100*,-5,-8,i,-1,3
CC(=O)C1=C(C)NC(SCC(=O)c2ccc(-c3ccccc3)cc2)=C(C#N)C1c1cccnc1 (stereo unspecified),i,35,-14,x,27*,0
CCN1CCN(c2cc(C)c3cc(NC(=S)NCCN(C)C)ccc3n2)CC1,i,9,49*,i,2,0
Cc1ccc(NC(=O)c2cccs2)cc1S(=O)(=O)Nc1cccc(Cl)c1,100*,-12,-4,i,0,5
CC(=O)Oc1ccc2c(c1)C(=O)c1ccccc1CO2,i,14,-5,i,4,2
COc1ccc(CCNC(=O)COc2ccc(S(=O)(=O)NC3CCCCC3)cc2Cl)cc1,100*,9,-32,i,1,5
CC(=O)CCc1c(C)nc2ccc(C)cc2c1Cl,i,9,-16,i,3,2
C/C(N)=C(/C#N)C(=O)CSc1cc(C)c2cc(C)cc(C)c2n1,i,2,-4,i,2,3
O=[N+]([O-])c1ccc(N2CCCC2)cc1NCc1ccccc1,i,7,3,-6.5*,4,1
O=C(Nc1ncc(S(=O)(=O)c2ccc([N+](=O)[O-])cc2)s1)c1cccc2ccccc12,25*,13,4,-5.3*,-1,4
CC(=O)NC(c1ccccc1)c1cc(Cl)c2cccnc2c1O (stereo unspecified),i,0,-19,i,14,5
O=C(C1=C[C@H](c2ccc3c(c2)OCO3)C[C@H](OCc2ccc(CO)cc2)O1)N1CCCCCCC1,i,25,-42,i,1,1
CCCn1c(SCC(=O)Nc2cc(C)on2)n[nH]c1=O,x,13,x,i,x,x
CCN(CC)c1ccc(C(=C2C=CC(=[N+](CC)CC)C=C2)c2ccccc2)cc1,x,x,x,-12*,x,x
O=S(=O)(c1cccs1)N1CCN(CC(O)COc2cc(Cl)ccc2Cl)CC1 (stereo unspecified),25*,11,-6,-14*,2,5
O=C(Nc1ccccn1)c1cc2ccccc2cc1O,i,10,-12,i,0,0
CN(C(=O)CSc1nncc2ccccc12)c1ccccc1,x,-1,x,x,x,x
COc1ccc(-c2c[n+]3c(n2-c2ccc(C)cc2)CCCCC3)cc1,25*,7,2,i,2,0
COc1ccc(NC(=O)C2CCC(C)(C(=O)O)C2(C)C)cc1 (stereo unspecified),i,-8,2,i,-2,3
CCC(/C=N/NC(=O)C(N)=O)CC,i,3,-7,-5.3*,6,3
CCc1ccc(CNC(=O)CCC(=O)n2ncc3cc(C)ccc32)cc1,i,0,-19,-8.8*,-3,2
Cc1ccc(OCC(=O)N2N=C(c3cccnc3)CC2(O)C(F)(F)F)cc1C (stereo unspecified),i,0,-18,i,2,0
CC(C)(C)c1ccc(C(=O)c2c[nH]c(C(=O)O)c2)cc1,i,-6,-11,i,1,-1
SMILES,TMEM16A inh,PREPL inhibitor,FID counter,ANO1 activ,PP1 counter,PP5 inh
CC1C2(C)OC(=N)C(C#N)(C(C)O2)C1(C#N)C#N (stereo unspecified),i,3,-1,-6.3*,-3,-3
Cc1cc(OCCCCN2C(=O)NC(C)(C)C2=O)ccc1[N+](=O)[O-],25*,2,-7,i,-3,0
COc1ccc2sc(N(CCCN(C)C)C(=O)c3nc4ccccc4s3)nc2c1,i,12,4,i,-2,-1
Cc1occc1-c1nnc(SCC(=O)NCc2cccs2)n1CC1CCCO1 (stereo unspecified),x,x,-11,-9.5*,x,x
COc1ccc(-n2ccc(-c3nn(-c4cccc(C(F)(F)F)c4)ccc3=O)n2)cc1,i,9,-27,-43*,-2,1
O=C(O)C1=C[C@H](c2ccc3c(c2)OCO3)C[C@H](OCc2ccc(CO)cc2)O1,i,-13,x,i,1,-2
CC(Sc1nnc2c(n1)[nH]c1ccccc12)C(=O)NC1CCCCC1 (stereo unspecified),i,-3,-25,i,2,1
N#Cc1c(=O)c2nc(NCc3ccccc3)ncc2n2ccccc12,i,24,4,i,2,1
O=C(/C(N=Nc1cccc(C(F)(F)F)c1)=C(/O)c1cccs1)C(F)(F)F,100*,12,1,i,-1,2
CNC(CC(=O)c1ccc([N+](=O)[O-])cc1)C(Cl)(Cl)Cl (stereo unspecified),25*,3,-1,i,0,3
CCN(C[C@H]1N[C@@](CC)(C(=O)OC)[C@H]2C(=O)N(C)C(=O)[C@@H]12)C(=O)NC(C)C,x,7,x,x,x,x
Brc1cccc(CNc2nc3ccccc3n2CCN2CCCCC2)c1,i,52*,13,i,1,4
O=C(COC(=O)[C@H](Cc1ccccc1)NC(=O)c1cccs1)NC1CC1,i,12,-7,i,-3,-2
O=C(NC1CCN(Cc2ccccc2)CC1)c1cccc(S(=O)(=O)Nc2cc(C(F)(F)F)ccc2Cl)c1,25*,2,18,i,2,4
ON=C1CCCCCCCC1,x,x,x,i,x,x
NS(=O)(=O)c1ccc(NC(=S)NC2CCCCCC2)cc1,i,7,-4,i,-1,3
O=C(CC1C[C@H](C(=O)N2CCOCC2)[C@@]2(CCC3CCCC3)c3[nH]c4ccccc4c3CCN2C1=O)NCc1ccco1 (stereo partly specified),x,8,x,x,x,x
NS(=O)(=O)c1ccc(NC(=S)NC(=O)C2CCCCC2)cc1,i,13,-11,-4.7*,-1,1
CCC(=O)Nc1ccc(C(=O)CSc2nnc(-c3ccc(NS(=O)(=O)CC)cc3)o2)cc1OC,i,-5,-9,i,17*,0
CCc1ccc(/C=C2\SC(=S)N(CCCC(=O)Nc3ccccc3C(=O)O)C2=O)cc1,100*,7,-20,i,1,1
CN(C(=O)/C(N=Nc1cccc(C(F)(F)F)c1)=C(\O)C(F)(F)F)c1ccccc1,100*,26,-5,i,1,5
COc1cccc(C(=O)Nc2ccc(NC(=O)Cc3ccccc3)cc2)c1,i,-4,-15,i,17*,1
COc1cccc(CN(C)C(=O)CNC(=O)c2ccc(-c3ccccc3)cc2)c1OC,100*,11,-41,i,-1,4
O=C(c1cc2c(s1)CCCCC2)N1CCN(c2ncccn2)CC1,i,13,-37,i,-6,3
C#CCOCCOCCOCCNc1nc(N2CCN(C(=O)[C@H]([C@@H](C)CC)n3cc([C@@H](N)CC(C)C)nn3)CC2)nc(N2CCN(C(=O)[C@H](CCCCN)n3cc([C@@H](N)CO)nn3)CC2)n1,i,4,38*,i,3,2
